Screening results deposited in PubChem BioAssay by National Center for Advancing Translational Sciences (NCATS).
VDR inhibitor – Inhibitors of the vitamin D receptor (VDR): qHTS | Vitamin D3 receptor (Homo sapiens), P11473 | VDR-SRC2-3 peptide fluorescence polarization, 2 h | Potency, µM, without a hit: max response, negative = inhibition, hits mostly inhibitors | actives 0.93% (n = 400,000) | AID 504847, 2011
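Compounds are added to VDR with labelled SRC2-3 coactivator peptide and held 2 h at room temperature. Inhibition of the VDR–peptide interaction is then read as a change in fluorescence polarization.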
GCN5L2 inh – qHTS Assay for Inhibitors of GCN5L2; Histone acetyltransferase KAT2A (Homo sapiens), Q92830; GCN5L2 HAT assay, ThioGlo1 CoA-SH fluorescence; Potency, µM (highest dose often 58.9 µM), without a hit: at the highest dose activity change, negative = inhibition, usual class: inhibitors; actives 0.21% (n = 390,000); AID 504327, 2011
Target sequence (Q92830 whole entry, looked up): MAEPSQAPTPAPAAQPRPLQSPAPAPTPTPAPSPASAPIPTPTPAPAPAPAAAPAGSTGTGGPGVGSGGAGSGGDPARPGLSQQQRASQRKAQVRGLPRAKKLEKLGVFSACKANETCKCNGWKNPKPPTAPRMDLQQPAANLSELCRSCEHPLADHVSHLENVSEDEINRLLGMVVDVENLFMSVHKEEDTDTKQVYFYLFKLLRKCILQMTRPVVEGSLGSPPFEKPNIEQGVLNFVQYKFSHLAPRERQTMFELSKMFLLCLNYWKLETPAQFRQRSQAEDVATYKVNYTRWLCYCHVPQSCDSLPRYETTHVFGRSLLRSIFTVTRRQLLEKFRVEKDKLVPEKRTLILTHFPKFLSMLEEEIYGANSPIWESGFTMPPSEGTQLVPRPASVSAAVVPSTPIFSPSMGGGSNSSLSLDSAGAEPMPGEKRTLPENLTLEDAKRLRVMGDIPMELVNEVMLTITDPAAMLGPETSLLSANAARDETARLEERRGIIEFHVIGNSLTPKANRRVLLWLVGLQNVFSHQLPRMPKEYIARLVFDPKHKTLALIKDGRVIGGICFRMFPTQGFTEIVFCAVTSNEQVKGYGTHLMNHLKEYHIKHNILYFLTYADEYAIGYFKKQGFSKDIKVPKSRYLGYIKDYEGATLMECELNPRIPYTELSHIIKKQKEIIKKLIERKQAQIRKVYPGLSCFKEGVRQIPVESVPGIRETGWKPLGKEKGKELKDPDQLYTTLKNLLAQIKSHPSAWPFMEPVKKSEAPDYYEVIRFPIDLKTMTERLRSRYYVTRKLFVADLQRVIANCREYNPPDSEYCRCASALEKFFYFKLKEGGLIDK
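Compounds, pin-transferred from DMSO stocks, meet 20nM GCN5L2 for 15 min before the reaction begins with H3(1-25) peptide (75uM) and acetyl-CoA (70uM). Thiol-reactive ThioGlo1 reports CoA release over 20 min at room temperature.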
DT40 TDP1 no CPT – qHTS for Inhibitors of human tyrosyl-DNA phosphodiesterase 1 (TDP1): qHTS in cells in absence of CPT | DT40 Tdp1-/- hTDP1 cells, no CPT, ATP luminescence, 48 h | Potency, µM (doses to about 46.2 µM), for the others: at the top dose activity change, negative = growth inhibition, actives largely listed as inhibitors | actives 15% (n = 420,000) | AID 686978, 2013; also: nearly all actives have a fitted effect of over 55% in size
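DT40 Tdp1-/-;hTDP1 cells, no CPT (DMSO vehicle only), 400 cells/well; compounds pin-transferred; ≥48 hr, 37 °C; CellTiter-Glo 30 min RT dark, luminescence read.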
PLK1 PBD block – qHTS for Inhibitors of PLK1-PDB (polo-like kinase 1 - polo-box domain): Primary Screen | Plk1 PBD binding of FITC phosphopeptide, fluorescence polarization | Potency, µM, for the others: max response, negative = inhibition, usual class: inhibitors | actives 2.8% (n = 360,000); also: series mostly up to about 57 µM; nearly all actives have a fitted effect of over 65% in size
TDP1 cell CPT – qHTS for Inhibitors of human tyrosyl-DNA phosphodiesterase 1 (TDP1): qHTS in cells in presence of CPT | actives 12% (n = 420,000) | chicken DT40 Tdp1-/-;hTDP1 cells + 20 nM CPT, ATP luminescence, 48 h | Potency, µM (highest dose often 46.2 µM), without a hit: at the top dose activity change, negative = growth inhibition, most hits filed as inhibitors; also: nearly all actives have a fitted effect of over 55% in size
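Chicken DT40 Tdp1-/- cells complemented with human TDP1, 400 cells/well, exposed to compounds plus 20 nM camptothecin for at least 48 h at 37 C; viability read as ATP content by CellTiter-Glo luminescence.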
TDP1 inh – qHTS Assay for Inhibitors of Tyrosyl-DNA Phosphodiesterase (TDP1); Tyrosyl-DNA phosphodiesterase 1 (Homo sapiens), Q9NUW8; recombinant TDP1, AlphaScreen DNA substrate cleavage; Potency, µM (highest dose often 130 µM), for the others: at the top dose activity change, negative = inhibition, actives largely listed as inhibitors; actives 0.28% (n = 350,000); AID 485290, 2010; also: nearly all actives have a fitted effect of over 40% in size
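Steps: enzyme plus compound, 15 min RT; add biotin/phosphotyrosine-FITC oligonucleotide (15 nM final), react 5 min; add donor/acceptor beads (10 ug/ml final), 10 min; read AlphaScreen. Tdp1 at 1 nM final.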
* = called active by the depositor; ? = inconclusive; / = not tested or not shown; [ ] = dose if it differs, or a comment. Sampled rows, rich in hits. Any-hit rate of the full collection: about 18%. Calls follow the shape of the dose curve; as a rule, active = well fitted curve in the direction sought with a large enough effect; inconclusive = small, poorly fitted or top-dose-only effect, or another doubt; inactive = no such curve, though single readings can be large; an effect the other way counts as inactive or inconclusive. % is scaled to controls: 0 for no effect and ±100 for the full control effect; potency is read from the fitted curve at half-maximal effect.

SMILES	VDR inhibitor	GCN5L2 inh	DT40 TDP1 no CPT	PLK1 PBD block	TDP1 cell CPT	TDP1 inh
COc1cc(OC)cc(C(=O)N[C@H](C(=O)NC2CCCc3ccccc32)C(C)C)c1 (some centres undefined)	-8%	-8%	16µM*	8%	?	-3%
CCN(CC)CCOc1ccc(C(O)(Cc2ccc(Cl)cc2)c2ccc(C)cc2)cc1 (centres undefined)	?	-4%	4.7µM*	/	3µM*	10%
COc1cccc(C(=O)OCCNC(=O)c2cccnc2)c1	13%	-19%	-6%	1%	1%	/
CCN(c1ccc(OC)cc1)S(=O)(=O)c1ccc2c(c1)CC(C)N2C(=O)C1CC1 (centres undefined)	21%	-7%	18µM*	3%	21µM*	1%
Cc1ccc(CNC(=O)C2(CC(C)C)C=CCN2C(=O)c2ccccc2)o1 (centres undefined)	/	/	/	/	/	1%
O=S(=O)(O)c1cc(O)c2c(O)c(N=Nc3cc(Cl)ccc3O)c(S(=O)(=O)O)cc2c1	?	-11%	18µM*	24µM*	18µM*	/
O=C(Cn1nc(C(=O)O)c2ccccc2c1=O)Nc1ccc2c(c1)C(=O)c1ccccc1C2=O	/	?	/	-3%	/	8%
O=C(NCC(c1cccnc1)N1CCN(c2ccc(F)cc2)CC1)C1CCCCC1 (centres undefined)	-2%	0%	?	-1%	?	0%
Cc1ccc2oc(-c3ccccc3)c(O)c(=O)c2c1	/	/	?	/	?	4%
CCOC(=O)c1[nH]c(C)c(C(=O)Nc2ccccc2C)c1C	-16%	-29%	1.5µM*	-16%	1.6µM*	-5%
Cn1nc(C(=O)NCc2ccc(F)cc2)cc1C(=O)NCc1ccc(F)cc1	-2%	-2%	?	-1%	?	1%
COc1ccc(NC(=O)CN2C(=O)C(c3ccc(C(C)(C)C)cc3)=NC2(C)C)cc1Cl	8%	-2%	-22%	/	-12%	5%
Cc1ccc(-c2cc(N)n(-c3ccc(F)cc3)n2)cc1	-10%	-2%	-10%	-9%	-3%	5%
Cc1ccc(-c2[nH]ncc2/C=N/n2c(COc3ccccc3C)nc3ccccc3c2=O)cc1	-16%	4%	16µM*	5%	21µM*	3%
COc1cc(OC)c(OC)cc1/C=C/c1ccnc2ccccc12	-11%	/	16µM*	0%	13µM*	/
Cc1ccc(-c2n[nH]c(=S)n2C)cc1	0%	1%	16µM*	-13%	26µM*	3%
Cc1cc(C)nc(NC(=NCCc2c[nH]c3ccccc23)NC(=O)Nc2ccc(Cl)c(Cl)c2)n1	6%	-6%	13µM*	4%	15µM*	2%
Cc1coc2c1C(=O)C(=O)c1c-2ccc2c(C)cccc12	?	-24%	4.6µM*	?	2.9µM*	6%
Cc1ccc(S(=O)(=O)N(Cc2cccnc2)Cc2cc3ccccc3[nH]c2=O)cc1	8%	-1%	?	0%	?	/
COc1cc(OC)c(NC(=O)c2ccoc2C)cc1Cl	-15%	1%	?	-20%	15µM*	7%
CCC1CSC(=Nc2ccc(C)cc2)N1C(=O)CN1C(=O)NC2(CCCC2)C1=O (centres undefined)	-3%	?	-2%	0%	-13%	4%
CCOC(=O)c1c2c(c(=S)n(-c3ccccc3)c1N)CCC2	-4%	-11%	-20%	-8%	-2%	4%
